Only some compounds are listed: those with a hit (about 6.8% of all), similar ones and a draw of the others.
NADH enzymes = inhibitors of enzymes used to reach an NAD/NADH endpoint; IC50, µM (series often up to 10 µM), inactives show at the highest dose inhibition; coupled PK/LDH NADH assays, four targets; hit rate 0.02% among 65,000;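 active means single-dose screening hits from any of four coupled enzyme assays that gave an IC50 when retested across doses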;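 further: the DPM-DC format reads NADH fluorescence rather than 340 nm absorbance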
Spn MK inh = inhibitors of Streptococcus pneumoniae mevalonate kinase; purified MK, PK/LDH-coupled NADH absorbance 340 nm; inhibition, % at 10 µM; hit rate 0.48% among 65,000; AID 555;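 active means ranked among the strongest by inhibition in the single 10 µM screen, a fixed top-ranked set picked for dose follow-up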
PMK inhibit = S. pneumoniae PMK inhibition; purified PMK, PK/LDH-coupled NADH absorbance 340 nm; inhibition, % at 10 µM; hit rate 0.49% among 65,000; AID 539;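 active means top-ranked compounds by inhibition in the single 10 µM screen, taking a fixed number of the strongest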;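 further: 0% = full reaction with DMSO carrier and 100% = background rate without enzyme reaction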
Autofluor 339 = intrinsic fluorescence of library compounds, ex339/em460 – biochemical, MLSMR library, data from DPM-DC assay, artefact control, profiling panel; hit rate 5.5% among 65,000; compound autofluorescence, ex339/em460 nm, NADH buffer; active compounds read high; 1 = no-compound wells, NADH background; AID 709; fluorescence fold increase at 10 µM;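 active means at 10 µM, mean starting fluorescence two-fold or more over control wells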;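 further: signal is the first read of a kinetic run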
A340 absorber = compounds absorbing at 340 nm; compound absorbance at 340 nm, fold over control; AID 708; fold change at 10 µM; 65,000 tested, under 10 active;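 active means at 10 µM dose, initial 340 nm absorbance at least 2 fold that of control wells; inactive means change under 2 fold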;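 further: initial absorbance extrapolated from kinetic A340 decline of NADH oxidation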
DPM-DC inhibit = blocks S. pneumoniae diphosphomevalonate decarboxylase; purified DPM-DC, PK/LDH coupled NADH fluorescence; calls only at 10 µM; hit rate 0.49% among 65,000; AID 556;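 active means the 320 compounds with the highest percent inhibition in the single-dose primary screen, excluding strongly autofluorescent ones, cut at about 32% in these data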;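 further: kinetic rate of NADH fluorescence loss reporting ADP formed by the decarboxylase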
An asterisk follows results filed as active; i = inactive; x = no result given; + = active, no number.

SMILES | NADH enzymes | Spn MK inh | PMK inhibit | Autofluor 339 | A340 absorber | DPM-DC inhibit
CCn1cc(C(=O)NCc2ccccn2)c(=O)c2cc(F)c(N3CCN(C)CC3)cc21 | 5.0% | 3.0 | 1.0 | 1.95 | 1.06 | i
COc1ccc(OC)c(C2C(C(=O)Nc3cccnc3)=C(C)NC3=C2C(=O)CCC3)c1 (centres undefined) | 5.0% | 9.0 | 9.0 | 1.37 | 1.04 | i
c1cncc(-c2nnc(-c3cccs3)o2)c1 | 6.0% | 11.0 | 8.0 | 2.26* | 1.02 | i
Cc1ccc(-c2cc(C(=O)NCCCn3ccnc3)c3cc(Br)ccc3n2)o1 | 22.0% | 35.0 | 2.0 | 2.86* | 1.08 | i
C1COC(NC(C2CC2)C2CC2)=N1 | 2.0% | 6.0 | 2.0 | 0.99 | 0.98 | i
Cc1ccc(-c2cc(-c3ccccc3Cl)c(C#N)c(N)n2)o1 | 8.0% | 15.0 | 0.0 | 2.29* | 1.11 | x
O=C(c1cc2nc(-c3ccc(F)cc3)cc(C(F)(F)F)n2n1)N1CCCC1 | 17.0% | 6.0 | 9.0 | 1.47 | 1.05 | +
NC(=O)C1CC(=O)N(Cc2ccc3c(c2)OCO3)C(=Nc2ccccc2)S1 (centres undefined) | 6.0% | 0.0 | 18.0 | 1.1 | 1.05 | i
O=C(Cn1c(=O)oc2ccccc21)N1CCN(c2ccc(N3CCOCC3)nn2)CC1 | 12.0% | 7.0 | 16.0 | 2.12* | 1.06 | x
COc1ccc2[nH]c3c(N4CCN(Cc5ccc6c(c5)OCO6)CC4)ncnc3c2c1 | 5.0% | 9.0 | 0.0 | 2.33* | 1.08 | x
COc1ccc(NC(=O)N(CCN2CCCC2)Cc2cc3cc(OC)c(OC)cc3[nH]c2=O)cc1 | 9.0% | 4.0 | 7.0 | 2.08* | 1.16 | i
NC(=O)c1nc(C2CCCCC2)nc2c1[nH]c(=O)n2-c1ccc(F)cc1 | 6.0% | 4.0 | 7.0 | 2.12* | 1.04 | x
CCOc1cccc2sc(NC(=O)c3ccc(Br)s3)nc12 | 1.0% | 1.0 | 0.0 | 2.09* | 1.15 | x
CN(C(=O)C1CCOC1)c1nnc(C2CCOC2)s1 (centres undefined) | 9.0% | 1.0 | 27.0* | 1.08 | 1 | i
COc1ccccc1CNC(=O)c1cnc2sccn2c1=O | 4.0% | 1.0 | 6.0 | 1.15 | 1.15 | i
Cc1ccc2[nH]c3c(c2c1)CCc1cn[nH]c1-3 | 6.0% | 3.0 | 12.0 | 1.84 | 0.99 | i
CN1CCN(Cc2cc(=O)oc3cc4c(cc23)CCC4)CC1 | 12.0% | 17.0 | 11.0 | 1.15 | 0.99 | i
CCCOC(=O)C1=C(C)NC2=C(C(=O)CCC2)C1c1cccc(OC)c1OC (centres undefined) | 3.0% | 6.0 | 0.0 | 2.25* | 1.07 | x
COc1ccc(CN(C(=O)c2snc(C(N)=O)c2N)C(C(=O)NC(C)(C)C)c2ccco2)cc1 (centres undefined) | 6.0% | 8.0 | 9.0 | 2.26* | 1.03 | i
COc1ccccc1N1CCN(C(=O)CSc2nnc(NC(=O)c3ccco3)s2)CC1 | 15.0% | 0.0 | 12.0 | 0.73 | 1.01 | +
Cc1cc(C(=O)Cn2nnc3ccccc3c2=O)c(C)n1Cc1cccs1 | 8.0% | 8.0 | 16.0 | 1.11 | 1 | i
CCCn1c(SCC(=O)NC(=O)NCc2ccco2)n[nH]c1=O | 3.0% | 0.0 | 13.0 | 1.01 | 1 | i
COC(=O)C1=C(N)OC2=C(C(=O)CC(C)(C)C2)C1c1cccs1 (centres undefined) | 1.0% | 4.0 | 0.0 | 1.1 | 1.05 | i
O=C(NCc1ccccn1)c1coc(=O)c(Br)c1 | 9.0% | 11.0 | 7.0 | 2.37* | 1.17 | x
O=C(c1ccc2ccccc2c1)N1CCN(c2ccc(O)cc2)CC1 | 10.0% | 5.0 | 26.0* | 1.01 | 1.01 | i
SMILES | NADH enzymes | Spn MK inh | PMK inhibit | Autofluor 339 | A340 absorber | DPM-DC inhibit
O=C(OCC1COc2ccccc2O1)c1c(F)cccc1F (centres undefined) | 2.0% | 5.0 | 0.0 | 1.08 | 1.03 | i
Cc1noc(C)c1CSCC(=O)OCc1nc2ccccc2c(=O)n1CC#N | 5.0% | 1.0 | 13.0 | 1.1 | 1.03 | i
Cc1cc2nnc(SCC(=O)NCc3ccco3)n2c2ccccc12 | 6.0% | 4.0 | 15.0 | 1.15 | 0.99 | i
COc1cc2cc(CN(Cc3cccnc3)C(=O)NCc3ccccc3)c(=O)[nH]c2cc1OC | 7.0% | 8.0 | 6.0 | 4.85* | 1.16 | x
O=C(c1cnn2c(C(F)F)cc(-c3ccccc3)nc12)N1CCSCC1 | 7.0% | 11.0 | 7.0 | 1.19 | 1.07 | i
COc1ccc(-c2nc(C#N)c(N3CCOCC3)o2)cc1OC | 8.0% | 11.0* | 9.0 | 3.07* | 1.03 | x
Cc1cc2n(n1)C(c1sccc1C)Nc1c(C)cccc1-2 (centres undefined) | 4.0% | 5.0 | 6.0 | 2.06* | 1.02 | i
CCOC(=O)Cc1c(C)nc2c(-c3ccc(Cl)cc3)c[nH]n2c1=O | 7.0% | 5.0 | 8.0 | 2.12* | 1.12 | x
CCOC(=O)CSc1nc2ccsc2c(=O)n1C1CCN(C(=O)OCC)CC1 | 5.0% | 1.0 | 14.0 | 1.09 | 1.01 | i
COCCCn1cnc2c(c1=O)c1nc3ccccc3nc1n2-c1ccccc1 | 11.0% | 6.0 | 11.0 | 3.13* | 1.12 | i
Cc1nn(Cc2ccccc2)c2c1C(c1ccncc1)C(C#N)=C(N)O2 (centres undefined) | 4.0% | 8.0 | 31.0* | 1.05 | 0.98 | i
CCCN(Cc1cc2cc(OC)ccc2[nH]c1=O)C(=O)c1ccncc1 | 5.0% | 4.0 | 8.0 | 1.9 | 1.1 | i
COc1ccc2c(c1)cc1n2CCN2CCCN=C12 | 12.0% | 11.0 | 10.0 | 2.1* | 1.05 | i
CCOC(=O)N1CCN(S(=O)(=O)c2ccc3[nH]cc(C(=O)O)c(=O)c3c2)CC1 | 10.0% | 3.0 | 17.0 | 2.38* | 1.06 | i
Cc1ccc2cccc(SCC(=O)NCc3ccco3)c2n1 | 8.0% | 8.0 | 8.0 | 3.85* | 1.05 | x
O=C(CSc1nnc(-c2ccccn2)n1Cc1ccccc1)NC1CCCC1 | 2.0% | 0.0 | 6.0 | 1.22 | 0.99 | i
N#Cc1c(N)nc(-c2ccccc2)nc1-c1ccccc1 | 6.0% | 2.0 | 11.0 | 1.13 | 1.06 | i
Cc1ccc2cc(CN(CCN3CCCC3)C(=O)Nc3ccccc3)c(=O)[nH]c2c1C | 2.0% | 0.0 | 6.0 | 1.27 | 1.03 | i
COCCN1C=C(C(=O)OC)C(c2cc3c(cc2Br)OCO3)C(C(=O)OC)=C1 | 4.0% | 2.0 | 0.0 | 1.49 | 1 | i
Cc1cccc(-n2c(C)nc3c(cnn3-c3ccc(F)cc3)c2=O)c1 | 7.0% | 4.0 | 17.0 | 1.11 | 1 | i
Cc1nc(SCC(=O)Nc2c(C)n(C)n(-c3ccccc3)c2=O)n[nH]1 | 5.0% | 0.0 | 14.0 | 1.02 | 1 | i
COCCCn1cnc2oc3nc4ccccc4nc3c2c1=O | 5.0% | 0.0 | 3.0 | 3.2* | 1.14 | i
Cc1csc2nc3ccccc3c(=O)n12 | 6.0% | 5.0 | 4.0 | 2.02* | 1 | i
O=C(NCc1cccnc1)c1ccc2c(c1)OCO2 | 2.0% | 1.0 | 20.0 | 1.06 | 1 | i
COc1ccccc1N1CCN(C(=O)CSc2nnc(NC(=O)C3CC3)s2)CC1 | 5.0% | 5.0 | 11.0 | 1.06 | 0.99 | i

High-throughput results from PubChem BioAssay.
